This is one part of a sample in which hits are shown more often than they occur.
ST2 inh: inhibitors of human ST2 (IL1RL1) binding to IL-33, primary screen, biochemical, AlphaLISA; inhibition, % for hits at 17 µM; hit rate 2.3% among 78,000; Interleukin-1 receptor-like 1 (Homo sapiens), Q01638; AlphaLISA ST2-Fc/biotin-IL-33 interaction, 1 h; in the data active = inhibition above about 30%
Target sequence (Q01638 whole entry, looked up): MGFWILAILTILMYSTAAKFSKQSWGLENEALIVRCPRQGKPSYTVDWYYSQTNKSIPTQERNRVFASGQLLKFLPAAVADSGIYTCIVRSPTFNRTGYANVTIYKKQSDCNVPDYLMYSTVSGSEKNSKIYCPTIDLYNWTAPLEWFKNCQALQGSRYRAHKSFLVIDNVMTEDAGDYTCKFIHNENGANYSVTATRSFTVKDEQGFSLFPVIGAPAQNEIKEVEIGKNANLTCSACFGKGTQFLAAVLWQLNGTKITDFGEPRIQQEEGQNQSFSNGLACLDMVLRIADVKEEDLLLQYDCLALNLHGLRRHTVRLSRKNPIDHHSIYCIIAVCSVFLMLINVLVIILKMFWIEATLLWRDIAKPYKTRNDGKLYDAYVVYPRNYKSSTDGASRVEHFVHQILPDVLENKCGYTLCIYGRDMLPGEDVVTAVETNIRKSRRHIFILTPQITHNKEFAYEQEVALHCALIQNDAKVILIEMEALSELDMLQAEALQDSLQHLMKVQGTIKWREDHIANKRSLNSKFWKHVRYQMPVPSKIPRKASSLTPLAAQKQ
Starred values were filed as active, the others as inactive; i = inactive.

SMILES	ST2 inh
COc1ccc(C2=NN(CN3C(=O)C(=O)c4ccccc43)C(c3ccccc3)C2)cc1 (stereo not given)	36.0%*
O=C1CN(C(=O)c2ccccc2)C(=O)CN1C(=O)c1ccccc1	i
Cc1ccc(N2C(=O)C3C4C=CC(O4)C3C2=O)cc1[N+](=O)[O-] (stereo not given)	i
COc1cccc(NC(=O)C(=O)NC2CC2)c1	i
OCC#Cc1csc(CN2CC[C@@H](c3ccc(F)cc3)[C@H](O)C2)c1	i
CC1=NN(c2ccccc2)C(=O)/C1=C/c1cccc(C(=O)O)c1	i
O=C(Nc1ccccc1O)c1cc2ccccc2o1	i
COc1cc(C2C(C#N)=C(N)OC3=C2C(=O)CC(c2ccccc2)C3)cc(OC)c1OC (stereo not given)	i
COc1cc(NC2OC(=O)c3ccccc32)c(OC)cc1Cl (stereo not given)	i
Cc1nn(-c2ccccn2)c2c1C(=O)/C(=C/Nc1ccc([N+](=O)[O-])cc1Br)CC2	i
Cc1cc2n(n1)CCN(Cc1cc3n(n1)CCCNC3)C2	i
COc1ccc(CNC(=O)CC[C@H]2CNC(=O)[C@@H]3[C@@H](CCN3C)N2C)cc1	i
CN(C(=O)CCC(=O)NC1CCCCCC1)C1CC(C)(C)NC(C)(C)C1	i
O=C(Nc1cc2c(ccc3ccccc32)oc1=O)c1ccc(F)cc1	i
COc1ccc(/C=C(\C#N)c2nc3ccc(C)cc3[nH]2)cc1O	46.0%*
C=CCN1C(=O)NC(=O)/C(=C/c2cccc(OCc3ccccc3Cl)c2)C1=O	i
N#Cc1cc2c(=O)n3ccccc3nc2n(Cc2ccccc2)c1=N	i
Cc1ccc(S(=O)(=O)ON=C2C=CC(=O)C=C2)cc1	47.0%*
COc1ccc(OC)c(NC(=O)c2c(OC)cccc2OC)c1	35.0%*
N#Cc1nc(COc2ccc(Br)cc2)oc1N1CCCCC1	64.0%*
COc1ccc2[nH]c(C(=O)NCc3cccnc3N(C)C)c(C)c2c1	i
CCN1C(=O)N(CCN(C)C)C(=O)C12CCN(Cc1ccc(SC)cc1)CC2	51.0%*
O=C1CCCC2=C1C(c1ccc(OCc3ccc([N+](=O)[O-])cc3)cc1)C1=C(CCCC1=O)N2	i
CCN(C/C=C/c1ccccc1)C(=O)c1cc2cccnc2nc1C	i
CCc1ccc(N=Cc2cc(Br)ccc2O)cc1	36.0%*
SMILES	ST2 inh
CC(=O)Nc1ccc(Cl)c(C(=O)N(CCCO)Cc2cccs2)c1	i
CC1(C)CC(=O)c2cc(OCC(=O)N3CCc4ccccc4C3)ccc2O1	i
O=C(c1cc2ccccc2oc1=O)N1CCSC1c1ccc2c3c(cccc13)CC2 (stereo not given)	i
Cc1cccc(N=c2oc3ccc(Cl)cc3cc2C(N)=O)c1	i
CCCCOC(=O)C1C2C=CC3(CN(CC4CCCO4)C(=O)C13)O2 (stereo not given)	i
CCOc1cc2c(cc1OCC)C(c1ccc(OC)c(OC)c1)OC(=O)C2 (stereo not given)	i
FC(F)(F)c1nnc2n1N=C(c1ccc(Cl)cc1)CS2	i
Cc1cc2ccccc2c(=O)n1CC(=O)NCC(=O)N1CCN(C)CC1	i
Fc1ccccc1N1CCN(Cc2ccco2)CC1	i
COc1cccc(-c2ncc(CN3C[C@H]4C[C@H](O)[C@H](O)C[C@H]4C3)s2)c1	i
Cc1cc(C)[n+]2nc(C)sc2n1	i
COC(=O)[C@@H]1Cc2ncn(Cc3ccc(Cl)cc3)c2CN1Cc1ccc(F)cc1	i
Cc1nc(C(F)(F)F)nc(-c2ccc(C(C)N3CCOCC3)cc2)c1C (stereo not given)	i
CCOc1ccc(NC2=CC(=NS(=O)(=O)c3ccc(OC)cc3)c3ccccc3C2=O)cc1	94.0%*
O=C(c1ccc[nH]1)N1CCc2c(nc(-c3ccccn3)[nH]c2=O)C1	i
Cc1ccccc1N1C(N)=C(C#N)C(c2ccc(F)cc2)C2=C1CCCC2=O (stereo not given)	i
COc1c(-c2ccc(O)c(O)c2)oc2cc(O)cc(O)c2c1=O	i
CN(Cc1cc(-c2ccccc2)on1)C(=O)c1ccc(-n2cnnc2)cc1	i
COc1ccc(C(=O)Nc2nc3ccc(S(C)(=O)=O)cc3s2)c(OC)c1	i
CC(NC(=O)c1n[nH]c2c1CCC2)c1nc2c(s1)CCCC2 (stereo not given)	i
c1cnc(Nc2nc(-c3ccncc3)cs2)nc1	i
O=C(Cc1ccccc1)Nc1cccc(-c2nc3ccccc3s2)c1	i
CC1(C)CC(=O)c2cc(OCC(=O)NCCC3=CCCCC3)ccc2O1	i
COc1cc(OC)c(OC)cc1CN1CCN(c2ccc(F)cc2)CC1	i
O=C1N=c2ccccc2=C1c1sc(Nc2ccc(Br)cc2)nc1O	40.0%*
O=C(O)c1ccc2c(c1)C(=O)N(c1nc3ccccc3s1)C2=O	i
